Cav32 inh: Cav3.2 calcium influx blockers – cell-based, Fluo-4 calcium fluorescence, FDSS, MLSMR library, primary screen | Voltage-dependent T-type calcium channel subunit alpha-1H (Homo sapiens), O95180 | Cav3.2-expressing cells; hits give low values | B-score at 10 µM | actives 4% (n = 100,000);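 active = single-dose well whose peak fluorescence ratio is a statistical outlier from its plate by either plate-standardised score or position-corrected B-score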
PostGolgi yeast: phenotypic screen on post-Golgi transport, primary screen; actives 0.9% (n = 98,000); inhibition, % at 10 µM; post-Golgi transport phenotypic cell assay; AID 739, 2007;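 note: yeast cells grown in 1536-well plates; yeast grown about 18 h at 30C before absorbance read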
PostGolgi ctrl: growth inhibition of yeast control strain, primary screen, counter-screen for post-Golgi transport modulator project; actives 5% (n = 98,000); efflux-deficient yeast background strain, growth absorbance A615, 16 h; AID 738, 2007; inhibition, % at 10 µM
Pyk2 oligo antag: antagonists of Pyk2 self-association, primary screen, Q293 cells, FERM NanoBiT luminescence, HTS; actives 0.83% (n = 99,000); z-score (the deposit names both 25 µM and 10 µM); Protein-tyrosine kinase 2-beta (Homo sapiens), Q14289; AID 1347419, 2020; hits give low values;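 active = Z-score of -3 or lower, scaled per plate to the spread of control and sample wells; inactive = z-score above -3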;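 note: negative z-score means lost luminescence so less FERM oligomerization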
Target sequence (Q14289 whole entry, looked up): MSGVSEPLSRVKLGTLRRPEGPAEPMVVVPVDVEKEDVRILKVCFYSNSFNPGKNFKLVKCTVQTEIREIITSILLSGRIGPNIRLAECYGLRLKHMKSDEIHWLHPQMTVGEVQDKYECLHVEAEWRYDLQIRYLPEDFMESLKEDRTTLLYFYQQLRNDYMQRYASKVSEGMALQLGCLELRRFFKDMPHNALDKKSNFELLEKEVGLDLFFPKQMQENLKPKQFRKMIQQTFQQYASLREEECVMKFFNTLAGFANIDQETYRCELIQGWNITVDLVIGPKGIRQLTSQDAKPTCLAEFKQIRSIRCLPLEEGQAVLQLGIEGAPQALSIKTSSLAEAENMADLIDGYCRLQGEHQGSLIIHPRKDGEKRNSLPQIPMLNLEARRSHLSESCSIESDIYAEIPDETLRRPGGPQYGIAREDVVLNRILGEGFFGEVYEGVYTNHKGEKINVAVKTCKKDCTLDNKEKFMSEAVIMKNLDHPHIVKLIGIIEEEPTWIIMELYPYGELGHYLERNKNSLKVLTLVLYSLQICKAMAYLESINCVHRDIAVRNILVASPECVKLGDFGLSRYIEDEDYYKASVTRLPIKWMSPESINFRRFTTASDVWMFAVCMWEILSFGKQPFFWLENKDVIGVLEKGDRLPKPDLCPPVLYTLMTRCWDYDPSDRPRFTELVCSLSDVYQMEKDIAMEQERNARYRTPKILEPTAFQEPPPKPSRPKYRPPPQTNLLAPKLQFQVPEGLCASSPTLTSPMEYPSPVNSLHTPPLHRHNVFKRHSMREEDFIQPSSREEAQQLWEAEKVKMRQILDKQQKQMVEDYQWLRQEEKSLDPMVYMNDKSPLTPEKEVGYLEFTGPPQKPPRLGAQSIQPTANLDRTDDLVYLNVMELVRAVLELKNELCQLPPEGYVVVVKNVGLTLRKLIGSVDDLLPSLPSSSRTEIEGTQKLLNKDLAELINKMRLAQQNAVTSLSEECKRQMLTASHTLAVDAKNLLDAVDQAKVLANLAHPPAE
Numbers stand for hits; i = inactive; nt = not tested or not shown; ! = not active in a repeat. Shown are actives, neighbours in structure and some others; about 8% of the full set was active somewhere. Cut-off read from the data, not from the text of the source, unless noted: active = inhibition above about 30%; inactive = the rest.

SMILES	Cav32 inh	PostGolgi yeast	PostGolgi ctrl	Pyk2 oligo antag
Cc1cc(NC2CCCCC2)nc(-c2ccccc2O)n1	i	i	i	i
CCCCOc1ccc(S(=O)(=O)N2CCCCCC2)cc1	i	i	i	i
CC(C)n1c(-c2ccco2)csc1=Nc1cccnc1	-5.18	i	i	i
O=C(NCc1ccc2c(c1)OCO2)c1cc(-c2ccccc2)nn1CC1CC(c2cccnc2)=NO1 (configuration not stated)	i	nt	nt	nt
CCCc1nc2ccccc2c(=O)n1/N=C/c1c(C)[nH]n(-c2ccc(C)cc2)c1=O	-3.8	i	i	i
Cc1cc2cc(CN(Cc3ccco3)C(=O)C3CCCCC3)c(=O)[nH]c2cc1C	-9.3	i	i	i
CCn1c(Cc2ccccc2)nnc1SCC(=O)Nc1ccc(S(N)(=O)=O)cc1	i	i	i	i
COc1ccc(C)cc1NC(=O)CN1CCN(S(=O)(=O)c2ccc(Br)cc2)CC1	i	i	46	i
COc1ccc(-c2noc(-c3ccccc3C(=O)NCc3ccco3)n2)cc1OC	nt	i	30.9	i
COc1ccc(CCNC(=O)c2cnn3c(C(F)F)cc(C)nc23)cc1OC	i	i	i	nt
C=CCc1ccccc1OCC(O)CN1CCN(c2ccccc2OC)CC1 (configuration not stated)	i	i	i	i
Cn1c(-c2c(N)n(C3CCCC3)c3nc4ccccc4nc23)nc2ccccc21	i	i	100	i
O=C(N/N=C\c1cc(Br)cs1)C1COc2ccccc2O1 (configuration not stated)	i	i	37	i
Nn1c(COc2ccccc2)nc2ccccc2c1=O	i	i	i	i
Cc1ccc(-c2nc(NC(=O)c3nn(C)cc3[N+](=O)[O-])sc2C)cc1	i	i	i	i
COC(=O)c1ccc(COC(=O)CCc2nc(-c3ccccc3)c(-c3ccccc3)o2)cc1	-5.2	i	i	i
COc1ccc(S(=O)(=O)N2CCOC2CNC(=O)C(=O)NCCc2c[nH]c3ccccc23)cc1C (configuration not stated)	-3.5	nt	nt	nt
COc1ccc(C(=O)CSc2nnc(-c3cc4ccccc4cc3O)n2Cc2ccco2)cc1	i	i	56	i
Nc1nc(SCc2c(F)cccc2Cl)[nH]c(=O)c1-c1ccccc1	i	i	i	i
CC(C)(C)[C@H]1C=C(C(=O)NCc2nc3ccccc3[nH]2)O[C@@H](OCc2ccc(CO)cc2)C1	i	nt	nt	nt
CCCCC(=O)NN(C)c1nc(-c2ccccc2)nnc1C(F)(F)F	i	i	i	i
Cc1cc(C)cc(OC(=O)CS(=O)c2ccc(C(F)(F)F)cc2[N+](=O)[O-])c1 (configuration not stated)	i	i	35.2	i
CCC1(C)OCC(Cn2c3ccccc3c3ccccc32)O1 (configuration not stated)	i	nt	nt	nt
N#CC(C(=O)NC1CC1)c1nc2ccccc2nc1N1CCN(C/C=C/c2ccccc2)CC1 (configuration not stated)	-11.3	i	i	i
Cc1ccccc1CN(c1ccc(C(=O)N2CCc3ccccc3C2)cc1)S(C)(=O)=O	i	i	i	i
SMILES	Cav32 inh	PostGolgi yeast	PostGolgi ctrl	Pyk2 oligo antag
O=C(c1ccc(F)cc1)N1CCN(c2cc(=O)[nH]nc2-c2ccccc2)CC1	i	i	i	i
Cc1ccc(OCc2nc(C#N)c(N3CCN(Cc4ccccc4)CC3)o2)cc1	-5.9	i	i	i
O=[N+]([O-])CC(=Nc1ccc(Cl)cc1)N/N=C\c1oc(O)c2ccccc12	i	i	i	i
COc1ccc(-c2nc(NC(=O)Cn3ccc(C(F)(F)F)n3)sc2C)cc1	-7.56	i	i	i
COCCCn1c2nc3ccccc3nc2c2c(=O)n(-c3ccccc3OC)cnc21	i	34	i	i
CC(C)(C)c1ccc(NC(=O)COc2ccc(-n3ccnc3)cc2)cc1	i	73	58	i
O=C(NC1CCCCC1)C(c1ccc2ncccc2c1)N(Cc1ccccc1)C(=O)c1ccc2c(c1)OCCO2 (configuration not stated)	i	i	i	i
Cc1cc(NC(=O)CSC2=Nc3ccccc3C3=NC(Cc4ccccc4)C(=O)N23)n[nH]1 (configuration not stated)	i	i	i	i
Cc1ccc(C)c(CSc2nnc(-c3cccs3)n2Cc2ccco2)c1	i	i	35.2	i
O=C(CCCC(=O)N(CC(=O)NC1CCCC1)C1CCCC1)Nc1ccccn1	i	i	33.9	i
Cc1[nH]nc(SCC(=O)NCc2ccc(F)cc2)c1[N+](=O)[O-]	nt	nt	nt	i
C#CCOCCOCCOCCNc1nc(N2CCN(C(=O)[C@H](CCC(=O)O)n3cc(C(N)CO)nn3)CC2)nc(N2CCN(C(=O)[C@H](CCC(=O)O)n3cc(C(N)CC(C)C)nn3)CC2)n1 (some centres not stated)	i	nt	nt	nt
CCN1C2=NCCCN2c2cc(C)c(C)cc21	i	i	i	i
O=C(O)CCCCCNC(=O)CCn1cnc2ccccc2c1=O	i	i	i	i
Cc1ccc(-c2cc3cccc[n+]3cc2-c2ccc(C)cc2)cc1	nt	nt	nt	i
Cc1ccc(C2C=C(c3ccccc3OC(F)F)Nc3ncnn32)cc1 (configuration not stated)	nt	i	i	i
Cc1ccc2[nH]c(=O)c(C(c3nnnn3CC3CCCO3)N3CCOCC3)cc2c1 (configuration not stated)	i	i	i	i
O=C(NC1CCCC1)C(c1ccsc1)N(Cc1ccco1)C(=O)Cc1cccs1 (configuration not stated)	-6.9	i	i	i
CC1C/C(=C/c2cccn2C)C(=O)/C(=C/c2cccn2C)C1 (configuration not stated)	-14	i	41	i
O=C(Cc1ccccc1)Nc1ccc(NC(=O)C2CC2)nc1	i	i	39	i
O=C1C2C(c3ccccc3)C=CC(c3ccccc3)C2C(=O)N1c1ccncc1 (configuration not stated)	i	i	34	i
COc1ccc(CCNC(=O)CSc2cn(Cc3cccc(C)c3)c3ccccc23)cc1OC	-4.3	nt	nt	nt
CCCCSc1nc(NCc2ccco2)c2c3c(sc2n1)COC(C)(C)C3	-5.7	i	i	i
O=C(CN(C1CCCCC1)C1CCCCC1)N1CCc2ccccc2C1	-5.8	i	i	i
Cc1cc2cc(CN(Cc3ccco3)C(=O)NCc3ccccc3)c(=O)[nH]c2cc1C	-7.4	i	i	i
Cc1ccc(OCC(O)Cn2c(=N)n(Cc3ccccc3)c3ccccc32)cc1 (configuration not stated)	-5.27	i	i	i
Cc1ccc(CNC(=O)C2CCN(S(=O)(=O)c3c(C)noc3/C=C/c3ccco3)CC2)cc1	i	i	33	nt
N#CCCn1c(Cl)nc2ccccc21	i	i	i	i
Cc1ccc(Cl)cc1N1CCN(S(=O)(=O)c2cnc[nH]2)CC1	i	i	i	nt

Screening data from PubChem BioAssay.
